Here are results for three molecules from PubChem BioAssay (EPA / NIEHS).

The source made the active and inactive calls. Rule for the calls: active = hit-call score of the fitted dose curve at least 0.9, where 1 is the maximum; inactive = score below 0.9.

Settings in all cases: mRNA level, 48 h; actives raise or lower the signal
Read-out in one assay: MYC, MYC (gene 4609)
The assay can be described thus: LTEA_HepaRG_MYC: Life Technologies and Expression Analysis (LTEA) Assay for MYC using HepaRG (AID 2283518). The gist of the method: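 Cells are thawed, plated and cultured 48 h, then treated for 48 h with test chemicals (eight half-log concentrations from 100 uM, 0.5% DMSO vehicle). RNA is isolated and MYC expression quantified by qRT-PCR against three housekeeping genes.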

Read-out in assay [1]: matrix metalloproteinase-3 (MMP3), MMP3 (gene 4314)
The assay can be described thus: LTEA_HepaRG_MMP3: Life Technologies and Expression Analysis (LTEA) Assay for matrix metalloproteinase-3 (MMP3) using HepaRG (AID 2283519). The method in brief:
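Differentiated human HepaRG cells, plated 48 h on collagen I, were exposed in duplicate for 48 h in serum-free induction medium to eight half-log concentrations up to 100 uM in 0.5% DMSO. MMP3 mRNA was quantified by TaqMan qRT-PCR, normalised to ACTB, GAPDH and POLR2A.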

Read-out in assay [2]: Paternally Expressed 10 (PEG10), PEG10 (gene 23089)
The assay can be described thus: LTEA_HepaRG_PEG10: Life Technologies and Expression Analysis (LTEA) Assay for Paternally Expressed 10 (PEG10) using HepaRG (AID 2283520). The gist of the method:
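HepaRG, 48 h post-plating → serum-free induction medium → 48 h chemical exposure (duplicate, 8-pt, max 100 uM, half-log, 0.5% DMSO) → lysis in RLT → TaqMan qRT-PCR for PEG10, ACTB/GAPDH/POLR2A normalisation.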

Read-out in assay [3]: Nuclear factor NF-kappa-B p105 subunit (Homo sapiens) (UniProt P19838)
The assay can be described thus: LTEA_HepaRG_NFKB1: Life Technologies and Expression Analysis (LTEA) Assay for Nuclear Factor Kappa B Subunit 1 (NFKB1) using HepaRG (AID 2283521). The gist of the method: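 NFKB1 transcript was measured by TaqMan qRT-PCR on Fluidigm arrays, normalised to three housekeeping genes and fitted in both directions against 0.5% DMSO. HepaRG cells were dosed in duplicate for 48 h in serum-free induction medium, eight half-log steps from 100 uM.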

Read-out in assay [4]: Protein phosphatase 2A (PPP2R4), PTPA (gene 5524)
The assay can be described thus: LTEA_HepaRG_PPP2R4: Life Technologies and Expression Analysis (LTEA) Assay for Protein phosphatase 2A (PPP2R4) using HepaRG (AID 2283522). The method in brief:
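Readout is PPP2R4 transcript level by microfluidic qRT-PCR after 48 h chemical treatment of human HepaRG liver cells. Concentrations spanned 100 uM downward in half-log steps; gain or loss of signal was fitted relative to DMSO.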

Read-out in assay [5]: Phosphatase and tensin (PTEN), PTEN (gene 5728)
The assay can be described thus: LTEA_HepaRG_PTEN: Life Technologies and Expression Analysis (LTEA) Assay for Phosphatase and tensin (PTEN) using HepaRG (AID 2283523). The gist of the method: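 Differentiated human HepaRG cells, plated 48 h then switched to serum-free induction medium, were exposed in duplicate for 48 h to eight half-log concentrations up to 100 uM in 0.5% DMSO. PTEN mRNA measured by TaqMan qRT-PCR, normalized to ACTB/GAPDH/POLR2A, bidirectional fit versus DMSO.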

Read-out in assay [6]: solute carrier (SLC22A1), SLC22A1 (gene 6580)
The assay can be described thus: LTEA_HepaRG_SLC22A1: Life Technologies and Expression Analysis (LTEA) Assay for solute carrier (SLC22A1) using HepaRG (AID 2283524). The method in brief:
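Human HepaRG cells were plated 48 h, switched to serum-free induction medium, then exposed in duplicate for 48 h to 8-point half-log series from 100 uM in 0.5% DMSO. SLC22A1 mRNA measured by qRT-PCR, normalized to ACTB/GAPDH/POLR2A, fitted bidirectionally versus DMSO.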

Read-out in assay [7]: Pyruvate Dehydrogenase Kinase 4 (PDK4), PDK4 (gene 5166)
The assay can be described thus: LTEA_HepaRG_PDK4: Life Technologies and Expression Analysis (LTEA) Assay for Pyruvate Dehydrogenase Kinase 4 (PDK4) using HepaRG (AID 2283525). The method in brief:
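Differentiated human HepaRG cells, pre-cultured 48 h, were exposed in duplicate for 48 h in serum-free induction medium to eight half-log concentrations up to 100 uM in 0.5% DMSO. PDK4 mRNA was quantified by qRT-PCR, normalized to ACTB, GAPDH and POLR2A, bidirectional fitting versus DMSO.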

Read-out in assay [8]: NAD(P)H dehydrogenase [quinone] 1 (NQO1), NQO1 (gene 1728)
The assay can be described thus: LTEA_HepaRG_NQO1: Life Technologies and Expression Analysis (LTEA) Assay for NAD(P)H dehydrogenase [quinone] 1 (NQO1) using HepaRG (AID 2283526). The method in brief: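 HepaRG, 48 h post-plating → serum-free induction medium → test chemical 48 h (duplicate, 100 uM top, half-log x8, 0.5% DMSO) → RNA isolation → qRT-PCR, ACTB/GAPDH/POLR2A normalization; bidirectional curve fit vs DMSO baseline.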

Read-out in assay [9]: Nuclear factor erythroid 2-related factor 2 (Homo sapiens) (UniProt Q16236)
The assay can be described thus: LTEA_HepaRG_NFE2L2: Life Technologies and Expression Analysis (LTEA) Assay for Nuclear factor erythroid 2-related factor 2 (NFE2L2) Transcription Factor using HepaRG (AID 2283527). The gist of the method:
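Differentiated human HepaRG cells in serum-free induction medium were exposed for 48 h to eight concentrations (top 100 uM, half-log dilutions, 0.5% DMSO), in duplicate. NFE2L2 mRNA was quantified by TaqMan qRT-PCR, normalized to ACTB, GAPDH and POLR2A, with bidirectional fitting versus DMSO.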

Read-out in assay [10]: succinate dehydrogenase complex iron sulfur subunit B (SDHB), SDHB (gene 6390)
The assay can be described thus: LTEA_HepaRG_SDHB: Life Technologies and Expression Analysis (LTEA) Assay for succinate dehydrogenase complex iron sulfur subunit B (SDHB) using HepaRG (AID 2283528). The gist of the method:
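SDHB transcript level read by TaqMan qRT-PCR, housekeeping-normalised (ACTB, GAPDH, POLR2A), after 48 h chemical treatment of plated HepaRG cells; eight concentrations top 100 uM, half-log steps, 0.5% DMSO, duplicates; fitted both directions against DMSO.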

Read-out in assay [11]: Signal transducer and activator of transcription 3 (Homo sapiens) (UniProt P40763)
The assay can be described thus: LTEA_HepaRG_STAT3: Life Technologies and Expression Analysis (LTEA) Assay for Signal transducer and activator of transcription (STAT3) using HepaRG (AID 2283529). The gist of the method:
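Differentiated human HepaRG cells in serum-free induction medium were exposed in duplicate for 48 h to eight half-log concentrations up to 100 uM in 0.5% DMSO. STAT3 mRNA was quantified by TaqMan qRT-PCR, normalized to ACTB, GAPDH and POLR2A, and fitted bidirectionally against DMSO.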

Read-out in assay [12]: solute carrier (SLCO1B1), SLCO1B1 (gene 10599)
The assay can be described thus: LTEA_HepaRG_SLCO1B1: Life Technologies and Expression Analysis (LTEA) Assay for solute carrier (SLCO1B1) using HepaRG (AID 2283530). The gist of the method: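 Gain or loss of SLCO1B1 mRNA is fitted against the 0.5% DMSO vehicle in human HepaRG liver cells treated 48 h at up to 100 uM in half-log steps. Expression comes from qRT-PCR normalized to endogenous controls.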

Read-out in assay [13]: sulfotransferase 2A1 (SULT2A1), SULT2A1 (gene 6822)
The assay can be described thus: LTEA_HepaRG_SULT2A1: Life Technologies and Expression Analysis (LTEA) Assay for sulfotransferase 2A1 (SULT2A1) using HepaRG (AID 2283531). The gist of the method:
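Cells were plated and cultured 48 h, switched to serum-free induction medium, then dosed in duplicate for 48 h (8 concentrations, max 100 uM). RNA was isolated and SULT2A1 expression measured by qRT-PCR; gain or loss of signal fitted relative to DMSO.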

Read-out in assay [14]: Transforming Growth Factor (TGFA), TGFA (gene 7039)
The assay can be described thus: LTEA_HepaRG_TGFA: Life Technologies and Expression Analysis (LTEA) Assay for Transforming Growth Factor (TGFA) using HepaRG (AID 2283532). The gist of the method: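 Differentiated human HepaRG cells, plated 48 h then switched to serum-free induction medium, were exposed in duplicate for 48 h to 8-point half-log series from 100 uM in 0.5% DMSO. TGFA mRNA measured by qRT-PCR, normalized to ACTB/GAPDH/POLR2A, bidirectional fit versus DMSO.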

Read-out in assay [15]: Transforming Growth Factor (TGFB1), TGFB1 (gene 7040)
The assay can be described thus: LTEA_HepaRG_TGFB1: Life Technologies and Expression Analysis (LTEA) Assay for Transforming Growth Factor (TGFB1) Transporter using HepaRG (AID 2283533). The method in brief:
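Expression change of TGFB1 in human HepaRG cells is measured after a 48 h chemical exposure, up to 100 uM in 0.5% DMSO vehicle. Curves are fitted in both directions relative to the DMSO baseline.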

Read-out in the next assay: TIMP1, TIMP1 (gene 7076)
The assay can be described thus: LTEA_HepaRG_TIMP1: Life Technologies and Expression Analysis (LTEA) Assay for TIMP1 using HepaRG (AID 2283534).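 Note: TaqMan qRT-PCR signal normalized to ACTB GAPDH and POLR2A housekeeping genes.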 The method in brief: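 We dosed human liver HepaRG cultures for 48 hours with up to 100 uM test chemical and measured TIMP1 expression by qRT-PCR. Activity in either direction is fitted relative to the 0.5% DMSO vehicle.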

Read-out in assay [16]: Tumor necrosis factor receptor 1 (TNFRSF1A), TNFRSF1A (gene 7132)
The assay can be described thus: LTEA_HepaRG_TNFRSF1A: Life Technologies and Expression Analysis (LTEA) Assay for Tumor necrosis factor receptor 1 (TNFRSF1A) using HepaRG (AID 2283535). The method in brief: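 Expression of TNFRSF1A in human HepaRG liver cells was measured by qRT-PCR 48 h after chemical dosing (maximum 100 uM). Bidirectional curve fitting used 0.5% DMSO as baseline.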

Read-out in assay [17]: Thyroid Hormone Responsive (THRSP), THRSP (gene 7069)
The assay can be described thus: LTEA_HepaRG_THRSP: Life Technologies and Expression Analysis (LTEA) Assay for Thyroid Hormone Responsive (THRSP) using HepaRG (AID 2283536). The gist of the method:
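Differentiated human HepaRG cells were exposed in duplicate for 48 h in serum-free induction medium to eight concentrations (top 100 uM, half-log steps, 0.5% DMSO). Expression was quantified by TaqMan qRT-PCR, normalized to ACTB, GAPDH and POLR2A, with bidirectional fitting against DMSO.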

Read-out in assay [18]: Cellular tumor antigen p53 (Homo sapiens) (UniProt P04637)
The assay can be described thus: LTEA_HepaRG_TP53: Life Technologies and Expression Analysis (LTEA) Assay for Tumor Protein P53 (TP53) using HepaRG (AID 2283537). The gist of the method:
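TP53 transcript measured by qRT-PCR, normalized to three housekeeping genes, after 48 h treatment of human HepaRG cultures with chemicals from 100 uM downward in half-log steps (0.5% DMSO vehicle, serum-free induction medium). Up- or down-regulation fitted against DMSO.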

Nuclear factor erythroid 2-related factor 2 (Homo sapiens), sequence (Q16236 whole entry, looked up): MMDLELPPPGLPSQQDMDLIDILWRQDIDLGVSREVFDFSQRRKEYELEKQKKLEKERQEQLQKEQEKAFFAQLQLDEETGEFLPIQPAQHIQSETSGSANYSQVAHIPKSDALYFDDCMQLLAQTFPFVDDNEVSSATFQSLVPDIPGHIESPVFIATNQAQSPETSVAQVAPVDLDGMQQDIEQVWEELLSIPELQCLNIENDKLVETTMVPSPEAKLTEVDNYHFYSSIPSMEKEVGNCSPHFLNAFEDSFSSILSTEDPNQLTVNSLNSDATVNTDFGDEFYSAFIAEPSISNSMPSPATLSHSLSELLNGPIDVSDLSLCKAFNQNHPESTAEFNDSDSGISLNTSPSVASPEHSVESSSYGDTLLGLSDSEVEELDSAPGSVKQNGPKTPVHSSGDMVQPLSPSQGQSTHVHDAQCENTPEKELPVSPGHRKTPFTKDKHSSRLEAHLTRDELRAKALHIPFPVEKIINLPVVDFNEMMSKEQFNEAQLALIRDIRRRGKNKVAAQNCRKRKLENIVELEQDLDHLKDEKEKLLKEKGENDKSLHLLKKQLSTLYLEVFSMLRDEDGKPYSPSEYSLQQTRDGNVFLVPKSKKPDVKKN
Nuclear factor NF-kappa-B p105 subunit (Homo sapiens), sequence (P19838 whole entry, looked up): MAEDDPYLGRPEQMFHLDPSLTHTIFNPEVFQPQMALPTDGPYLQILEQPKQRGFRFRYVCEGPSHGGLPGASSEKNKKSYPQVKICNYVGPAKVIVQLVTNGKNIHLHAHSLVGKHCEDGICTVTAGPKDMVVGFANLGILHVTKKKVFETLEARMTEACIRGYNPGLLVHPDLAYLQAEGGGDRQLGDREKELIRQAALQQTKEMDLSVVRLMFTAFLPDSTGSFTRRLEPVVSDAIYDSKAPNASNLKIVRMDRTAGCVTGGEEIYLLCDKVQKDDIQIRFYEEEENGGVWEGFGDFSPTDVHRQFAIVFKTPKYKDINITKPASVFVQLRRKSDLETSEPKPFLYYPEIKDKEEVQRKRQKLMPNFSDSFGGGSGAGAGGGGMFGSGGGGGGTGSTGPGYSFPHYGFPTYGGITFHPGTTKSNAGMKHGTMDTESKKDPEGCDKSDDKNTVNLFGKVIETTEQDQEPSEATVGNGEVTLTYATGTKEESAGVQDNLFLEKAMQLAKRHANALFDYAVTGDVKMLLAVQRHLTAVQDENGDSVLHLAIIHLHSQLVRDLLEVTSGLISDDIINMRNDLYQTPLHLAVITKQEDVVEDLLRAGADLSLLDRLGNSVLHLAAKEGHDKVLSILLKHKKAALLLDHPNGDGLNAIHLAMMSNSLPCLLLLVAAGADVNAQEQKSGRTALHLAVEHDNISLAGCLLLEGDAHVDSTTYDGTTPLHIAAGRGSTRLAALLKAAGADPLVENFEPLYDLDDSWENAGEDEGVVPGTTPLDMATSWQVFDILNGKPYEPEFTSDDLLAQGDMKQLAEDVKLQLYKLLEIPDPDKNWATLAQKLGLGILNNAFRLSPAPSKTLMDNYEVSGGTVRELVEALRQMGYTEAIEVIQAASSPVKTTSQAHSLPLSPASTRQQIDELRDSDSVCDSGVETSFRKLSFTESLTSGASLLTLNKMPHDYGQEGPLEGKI
Signal transducer and activator of transcription 3 (Homo sapiens), sequence (P40763 whole entry, looked up): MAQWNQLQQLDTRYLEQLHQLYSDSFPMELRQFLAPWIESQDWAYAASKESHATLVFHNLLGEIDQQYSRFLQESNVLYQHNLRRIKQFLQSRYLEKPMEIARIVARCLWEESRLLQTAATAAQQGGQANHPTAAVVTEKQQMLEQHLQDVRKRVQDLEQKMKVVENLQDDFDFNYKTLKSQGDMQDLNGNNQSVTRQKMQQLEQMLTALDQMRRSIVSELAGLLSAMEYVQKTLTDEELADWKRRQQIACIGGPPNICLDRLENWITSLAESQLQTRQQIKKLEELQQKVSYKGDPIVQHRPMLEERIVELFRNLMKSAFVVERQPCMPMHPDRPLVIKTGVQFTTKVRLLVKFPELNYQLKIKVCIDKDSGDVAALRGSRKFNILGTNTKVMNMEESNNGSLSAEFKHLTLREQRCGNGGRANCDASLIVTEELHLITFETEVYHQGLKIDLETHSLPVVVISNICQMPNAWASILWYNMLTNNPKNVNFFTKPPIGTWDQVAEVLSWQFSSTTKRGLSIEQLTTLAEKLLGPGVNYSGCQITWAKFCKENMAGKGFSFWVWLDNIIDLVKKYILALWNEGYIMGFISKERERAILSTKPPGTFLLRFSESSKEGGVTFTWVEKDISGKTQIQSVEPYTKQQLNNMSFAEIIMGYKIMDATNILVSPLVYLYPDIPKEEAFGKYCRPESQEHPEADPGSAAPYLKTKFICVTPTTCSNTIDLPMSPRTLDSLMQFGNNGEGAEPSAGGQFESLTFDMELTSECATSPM
Cellular tumor antigen p53 (Homo sapiens), sequence (P04637 whole entry, looked up): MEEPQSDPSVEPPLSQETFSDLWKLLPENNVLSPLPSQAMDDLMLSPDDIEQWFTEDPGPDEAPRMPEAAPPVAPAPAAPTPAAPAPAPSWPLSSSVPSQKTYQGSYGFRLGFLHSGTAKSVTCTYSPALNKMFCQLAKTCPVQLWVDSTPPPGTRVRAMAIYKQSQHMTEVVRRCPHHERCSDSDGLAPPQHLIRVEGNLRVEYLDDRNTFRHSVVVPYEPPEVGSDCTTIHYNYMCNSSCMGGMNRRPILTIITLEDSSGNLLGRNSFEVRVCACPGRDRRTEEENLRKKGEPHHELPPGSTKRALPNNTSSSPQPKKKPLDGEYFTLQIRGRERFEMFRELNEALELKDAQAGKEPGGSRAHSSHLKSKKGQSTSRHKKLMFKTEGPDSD

As for `Cc1occc(=O)c1O`, the outcome was “inactive” with MYC, MYC (gene 4609); “inactive” in assay [1]; “inactive” in assay [2]; “inactive” in assay [3]; “inactive” in assay [4]; “inactive” in [5]. Also, the molecule was called inactive in assay [6], in [7], in assay [8], in assay [9], in [10] and in assay [11]. The outcome was “inactive” in assay [12]; “inactive” in assay [13]; “inactive” in [14]; “inactive” in [15]; “inactive” with TIMP1, TIMP1 (gene 7076); “inactive” in assay [16]. In addition, the result in [17] was inactive.

As for `CCCCc1nc2cccnc2n1Cc1ccc(-c2ccccc2-c2nnn[nH]2)cc1`, the outcome is “inactive” with MYC, MYC (gene 4609); “inactive” in [3]; “inactive” in [4]; “inactive” in [5]; “inactive” in assay [8]; “inactive” in assay [9]. The molecule was called inactive in [10], in [11], in [12], in assay [13], in assay [14] and in assay [15]. Further, the outcome with TIMP1, TIMP1 (gene 7076) is “inactive”; in assay [16], “inactive”; in assay [18], “inactive”. For the same molecule, the AC50 in assay [1] is 50 µM (active); in assay [2], 74.6 µM (active); in [6], 65.5 µM (active); in assay [7] it was 28.6 µM (active); in assay [17] it was 35.5 µM (active).

`O=NO`: the outcome was “inactive” with MYC, MYC (gene 4609); “inactive” in [1]; “inactive” in assay [2]; “inactive” in [3]; “inactive” in [4]; “inactive” in assay [5]. The call in assay [6], in [7], in assay [8], in assay [9], in [10] and in assay [11] was inactive. The outcome in [12], in [13], in [14], in [15], in [16] and in assay [17] was inactive.
